The source of these data is PubChem BioAssay (NCI).

Test systems include RPMI-8226 leukemia; OVCAR-8 ovarian; OVCAR-5 ovarian; OVCAR-4 ovarian; SK-OV-3 ovarian; IGROV1 ovarian; OVCAR-3 ovarian; HS 578T breast; NCI/ADR-RES ovarian; T-47D breast; BT-549 breast; MDA-MB-435 melanoma; SW-620 colon; MCF7 breast; HCT-116 colon; HCC-2998 colon; KM12 colon.
Common to all, as to assay: NCI-60 one-dose screen, 48 h (100 = growth as untreated, 0 = no growth, -100 = all killed)
Holding throughout (settings): 10 µM unless noted

About 83,000 compounds went through this panel and 20% of them were active in at least one assay; those are over-represented in the sample as a whole.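 Growth was measured after 48 h exposure to one concentration of compound in 96-well plates. Values under 10 count as active.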 Values without a mark were called inactive. The source made the active and inactive calls.

On to `COc1cc2cc(c1Cl)N(C)C(=O)C[C@H](OC(=O)[C@H](C)N(C)C(=O)CCS)C[C@]1(C)O[C@H]1[C@H](C)[C@@H]1C[C@@](O)(NC(=O)O1)[C@H](OC)/C=C/C=C(\C)C2`, for which the growth was 24.4% in the assay on RPMI-8226 leukemia; 13.7% in the assay with OVCAR-8 ovarian; 44% in the assay on OVCAR-5 ovarian; 28.8% in the assay on OVCAR-4 ovarian; 18.7% in the assay with SK-OV-3 ovarian; 18.5% in the assay with IGROV1 ovarian. Also, the growth is -4.97% (active) in the assay on OVCAR-3 ovarian; 20.9% in the assay with HS 578T breast; 10.5% in the assay with NCI/ADR-RES ovarian; 61.2% in the assay with T-47D breast; 21.9% in the assay on BT-549 breast; -16.4% (active) in the assay on MDA-MB-435 melanoma. For the same compound, the growth in the assay on SW-620 colon is 18.5%; in the assay on MCF7 breast it was 11.4%; with HCT-116 colon, 2.39% (active); with HCC-2998 colon, 8.58% (active); with KM12 colon, 16.1%.
For `COc1ccccc1N1CCN(CCCOc2ccc(C(=O)/C=C3/C(=O)Nc4ccccc43)cc2)CC1`, the growth is 34.9% in the assay on RPMI-8226 leukemia; 65.9% with OVCAR-8 ovarian; 32.4% in the assay with OVCAR-5 ovarian; 45.2% in the assay with OVCAR-4 ovarian; 79.7% in the assay with SK-OV-3 ovarian; 67.7% in the assay on IGROV1 ovarian. In addition, the growth was 66.1% in the assay with OVCAR-3 ovarian; 26.7% in the assay on HS 578T breast; 73% in the assay on NCI/ADR-RES ovarian; 33.3% with T-47D breast; 68.1% with BT-549 breast; 73% with MDA-MB-435 melanoma. Further, the growth is 70.6% in the assay on SW-620 colon; 49.7% in the assay with MCF7 breast; 34.4% with HCT-116 colon; 60.2% in the assay on HCC-2998 colon; 59.4% in the assay on KM12 colon.
As to `NCCN1CCNCC1`, the growth in the assay with RPMI-8226 leukemia is 79.2%; with OVCAR-8 ovarian it was 112%; in the assay with OVCAR-5 ovarian, 94%; in the assay with OVCAR-4 ovarian it was 100%; in the assay with SK-OV-3 ovarian, 101%; with IGROV1 ovarian, 104%. In addition, the growth with OVCAR-3 ovarian is 109%; in the assay with HS 578T breast, 98%; in the assay on NCI/ADR-RES ovarian, 102%; in the assay with T-47D breast, 86.2%; in the assay with BT-549 breast it was 130%; with MDA-MB-435 melanoma, 105%. Moreover, the growth with SW-620 colon was 103%; in the assay on MCF7 breast, 96.6%; in the assay on HCT-116 colon, 105%; in the assay on HCC-2998 colon it was 94.3%; in the assay on KM12 colon, 109%.
As to `CC(C)CSc1nc(Nc2ccccc2)c(C#N)c(-c2ccc(F)cc2)n1`, the growth is 21.6% in the assay with RPMI-8226 leukemia; 29.4% in the assay with OVCAR-8 ovarian; 40.8% in the assay on OVCAR-5 ovarian; -81.3% (active) with OVCAR-4 ovarian; 46.8% in the assay on SK-OV-3 ovarian; 1.71% (active) with IGROV1 ovarian. In addition, the growth with OVCAR-3 ovarian is -33.2% (active); in the assay with HS 578T breast, 14.6%; in the assay with NCI/ADR-RES ovarian, 41.1%; in the assay on T-47D breast it was 29.1%; in the assay on BT-549 breast, 28%; in the assay with MDA-MB-435 melanoma, 77.4%. Also, the growth with SW-620 colon is 55.2%; with MCF7 breast, 69%; in the assay with HCT-116 colon, 7.9% (active); with HCC-2998 colon it was 69.1%; in the assay on KM12 colon, 73.2%.
Regarding `C=C1C(=O)O[C@H]2[C@H]1CC/C(COC(=O)N1CCC[C@H]1C(=O)Nc1ccc(OC)c(C(N)=O)c1O)=C\CC[C@@]1(C)O[C@@H]21`, the growth in the assay on RPMI-8226 leukemia was 1.38% (active); with OVCAR-8 ovarian, 44.4%; in the assay on OVCAR-5 ovarian it was 68.5%; in the assay with OVCAR-4 ovarian it was 52%; in the assay on SK-OV-3 ovarian, 88.8%; in the assay on IGROV1 ovarian, 14.7%. The growth in the assay on OVCAR-3 ovarian is 4.49% (active); in the assay on HS 578T breast it was 71.8%; in the assay on NCI/ADR-RES ovarian it was 106%; in the assay on T-47D breast, 29.8%; in the assay with BT-549 breast, 38.5%; with MDA-MB-435 melanoma it was 44.3%. Besides, the growth in the assay with SW-620 colon was 2.83% (active); with MCF7 breast, 12.1%; with HCT-116 colon it was 14.8%; in the assay on HCC-2998 colon it was 94.8%; in the assay with KM12 colon, 67.2%.
For the compound `COC(=O)/C=C1\SC(=Nc2cccc(Cl)c2)N(CCc2c[nH]c3ccccc23)C1=O`, the growth in the assay with RPMI-8226 leukemia is -25% (active); with OVCAR-8 ovarian, 51.4%; in the assay with OVCAR-5 ovarian, 73.6%; with OVCAR-4 ovarian it was 62%; with SK-OV-3 ovarian, 83.8%; in the assay on IGROV1 ovarian, 53.7%. Besides, the growth is 33.3% in the assay on OVCAR-3 ovarian; 67.4% with HS 578T breast; 52.4% in the assay with NCI/ADR-RES ovarian; 11.9% with T-47D breast; 44.8% in the assay with BT-549 breast; 42.7% with MDA-MB-435 melanoma. In addition, the growth in the assay with SW-620 colon is 40.5%; in the assay with MCF7 breast it was 20.1%; in the assay on HCT-116 colon it was 38.2%; in the assay on HCC-2998 colon, 52.9%; in the assay on KM12 colon, 24.3%.
Turning to `COc1ccc(-c2cs/c(=N\N=C\c3ccc(O)cc3O)n2/N=C/c2ccc(O)cc2O)cc1`, the growth in the assay with RPMI-8226 leukemia was -25.9% (active); with OVCAR-8 ovarian, -17.1% (active); in the assay on OVCAR-5 ovarian, 10.6%; in the assay with OVCAR-4 ovarian it was -7.88% (active); in the assay with SK-OV-3 ovarian, -30.8% (active); with IGROV1 ovarian it was -17.2% (active). For the same compound, the growth in the assay with OVCAR-3 ovarian is -63.5% (active); with HS 578T breast, 24.1%; in the assay with NCI/ADR-RES ovarian, -12.4% (active); with T-47D breast, -36.8% (active); with BT-549 breast, -10.4% (active); in the assay with MDA-MB-435 melanoma it was -32.8% (active). For the same compound, the growth is -51.3% (active) with SW-620 colon; -11.5% (active) with MCF7 breast; -52.8% (active) in the assay on HCT-116 colon; 4.8% (active) in the assay on HCC-2998 colon; -51% (active) in the assay with KM12 colon.
For the compound `CCCCCCCc1n(Cc2ccc3ccccc3c2)c2ccccc2[n+]1Cc1ccc2ccccc2c1`, the growth with RPMI-8226 leukemia is -53% (active); in the assay on OVCAR-8 ovarian it was -69.8% (active); in the assay on OVCAR-5 ovarian, -83.7% (active); in the assay on OVCAR-4 ovarian, -62.5% (active); in the assay with SK-OV-3 ovarian, -91.7% (active); in the assay on IGROV1 ovarian, -67.5% (active). In addition, the growth is -86.7% (active) in the assay with OVCAR-3 ovarian; -42.7% (active) in the assay on HS 578T breast; -35% (active) in the assay with NCI/ADR-RES ovarian; -74.2% (active) with T-47D breast; -86.6% (active) in the assay with BT-549 breast; -92.3% (active) in the assay on MDA-MB-435 melanoma. In addition, the growth in the assay with SW-620 colon is -80% (active); in the assay on MCF7 breast, -64.7% (active); in the assay on HCT-116 colon, -84.6% (active); in the assay on HCC-2998 colon, -61.2% (active); in the assay on KM12 colon, -74.9% (active).
Regarding `O=C(NC[C@H](O)CN1CCc2ccccc2C1)c1cc(NC2COC2)ncn1`, the growth with RPMI-8226 leukemia was 107%; in the assay on OVCAR-8 ovarian it was 97.3%; in the assay with OVCAR-5 ovarian it was 96.4%; in the assay with OVCAR-4 ovarian, 91.5%; in the assay with SK-OV-3 ovarian it was 107%; in the assay on IGROV1 ovarian it was 76.9%. Besides, the growth with OVCAR-3 ovarian is 104%; in the assay with HS 578T breast it was 122%; in the assay on NCI/ADR-RES ovarian, 98.4%; in the assay with T-47D breast, 83.4%; with BT-549 breast, 97.8%; in the assay with MDA-MB-435 melanoma, 95.1%. The growth in the assay with SW-620 colon was 93.8%; in the assay on MCF7 breast, 80.2%; with HCT-116 colon it was 86.7%; in the assay on HCC-2998 colon, 98.8%; in the assay on KM12 colon it was 98.1%.
